Source: PubChem (National Center for Advancing Translational Sciences (NCATS))
This is a sample that favours compounds with a hit; in the whole collection about 21% have one here.
CHX counter – Cycloheximide Counterscreen for Small Molecule Inhibitors of Shiga Toxin; actives 12% (n = 300,000); AID 2314, 2010; cell reporter, cycloheximide protein synthesis inhibition counterscreen; max response, %; in the data active means max response mostly above about 13%, no sharp cut-off; inactive means mostly below about 14%; further: read at 38.3 µM for the half of the compounds with a filed dose; 0% is about no effect
AMA1-RON2 inh – qHTS for Inhibitors of AMA1-RON; Towards Development of Antimalarial Drug Lead: Primary Screen | Plasmodium falciparum AMA1 (3D7) - RON2 peptide interaction | AlphaScreen AMA1-biotinylated RON2 peptide binding | Potency, µM (series often up to 58.2 µM), inactives show top-dose activity change, negative = inhibition, usual class: inhibitors | actives 0.2% (n = 360,000);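 further: potency means the concentration at half of the fitted maximal effect; 0% = vehicle wells and -100% = peptide control; nearly all actives have a fitted effect of over 45% in size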
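AMA1 (3D7) with his tag at 25 nM final met compounds first, then biotinylated RON2 peptide at 25 nM; detection used donor plus acceptor beads, 10 µg/mL apiece, read by AlphaScreen after 30 min at room temperature.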
Pf growth 48h – Primary qHTS for delayed death inhibitors of the malarial parasite plastid, 48 hour incubation. P. falciparum luciferase growth in erythrocytes, 48 h. Potency, µM (doses to about 28.7 µM), without a hit: top-dose activity change, negative = inhibition, hits mostly inhibitors. actives 5.9% (n = 310,000). AID 504832, 2011; further: potency means the concentration at half of the fitted maximal effect; on the % scale 0 is the no-effect control and ±100 the full control effect
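Growth was read as firefly luciferase luminescence after a 48 h, 37 C, 5% CO2 exposure of compounds to reporter-bearing P. falciparum cultures (0.1% parasitemia, 2% hematocrit final) in Albumax-supplemented RPMI 1640.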
HCV inhibitor – qHTS Assay for Inhibitors of Hepatitis C Virus (HCV). AID 651820, 2012. actives 3.4% (n = 340,000). Potency, µM (series often up to 41.8 µM), without a hit: at the top dose activity change, negative = inhibition, usual class: inhibitors. Huh7.5.1 HCVcc-Cre infection, luciferase reporter, 44 h; further: potency means the concentration at half of the fitted maximal effect; on the % scale 0 is the no-effect control and ±100 the full control effect
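A cell-based infection assay in which seeded cells (1,000 per well) receive test compound after 4 h, are inoculated with HCVcc-Cre at approximately 0.5 moi, and are incubated 44 h before luminescence detection.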
Shiga inhibitor – A qHTS for Small Molecule Inhibitors of Shiga Toxin. Vero cells, Shiga toxin protein synthesis inhibition reporter. inhibition, % at 38.7 µM. actives 9.2% (n = 290,000). AID 2315, 2010; in the data active means inhibition mostly above about 28%, no sharp cut-off; inactive means mostly below about 43%; further: 0% is about no effect
Pf growth 96h – Primary qHTS for delayed death inhibitors of the malarial parasite plastid, 96 hour incubation | Potency, µM (doses to about 28.7 µM), for the others: top-dose activity change, negative = inhibition, usual class: inhibitors | actives 6.9% (n = 320,000) | AID 504834, 2011 | P. falciparum luciferase reporter growth, 96 h; further: potency means the concentration at half of the fitted maximal effect; on the % scale 0 is the no-effect control and ±100 the full control effect
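Parasite growth measured via integrated firefly luciferase reporter in P. falciparum. Infected erythrocytes at 2% hematocrit, 0.05% parasitemia final were treated 96 hours at 37 C under 5% CO2, and luminescence was read.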
* hit, by the source's call; i = inactive; ? = inconclusive; . = no result given; [ ] = another dose, or the depositor's remark. Unless noted, the call rests on the fitted dose curve; in most records, active means well fitted curve in the direction sought with a large enough effect; inconclusive means small, poorly fitted or top-dose-only effect, or another doubt; inactive means no such curve, though single readings can be large; an effect the other way counts as inactive or inconclusive.

SMILES	CHX counter	AMA1-RON2 inh	Pf growth 48h	HCV inhibitor	Shiga inhibitor	Pf growth 96h
COc1ccc(CCC(=O)N2CCN(C3CCCCC3)CC2)cc1	6	-2%	-4%	-6%	-6	24%
O=C(Nc1ccc(S(=O)(=O)N2CCCC2)cc1)C1CCN(S(=O)(=O)c2ccc(F)cc2)CC1	.	1%	13µM*	?	.	?
CCOC(=O)C1=C(COC(=O)C2CC(=O)N(c3ccccc3CC)C2)NC(=O)NC1C (configuration not stated)	.	-9%	.	.	.	.
Cc1cc(C(=O)Nc2nncs2)oc1C	1	6%	42%	13%	.	2.6µM*
O=C(/C=C/c1ccc(Cl)cc1Cl)N1CCc2ccccc21	32*	-17%	407%	-17%	61*	353%
NC(=O)C1CCN(c2ccnc3cc(Cl)ccc23)CC1	1	-3%	?	10%	3	12µM*
Cc1ccc(SCc2cn3c(C)csc3n2)cc1	44*	-17%	183%	-1%	74*	?
CCOC(CNC(=O)C1CCN(S(=O)(=O)c2ccc3nc4c(c(C(=O)O)c3c2)CCCCC4)CC1)OCC	-2	0%	2%	-5%	-2	-2%
CN(CC(=O)Nc1ccccc1Br)C(=O)CCc1ccccc1	-3	1%	8%	24%	-12	21%
CCOC(=O)NC(O)C(=O)c1ccc(F)cc1 (configuration not stated)	2	-4%	-18%	13%	-19	?
O=C(C[C@H]1C[C@@H]2c3cc(NC(=O)Nc4ccccc4)ccc3O[C@@H]2[C@@H](CO)O1)NCC1CC1	.	10%	.	.	.	.
COc1ccccc1CNC(=O)COC(=O)c1cc2ccccc2o1	.	9%	.	36%	.	.
COc1ccc(C2=NOC(Cn3nc(C(=O)NCc4cccc(Br)c4)cc3-c3ccccc3)C2)cc1 (configuration not stated)	.	-2%	.	14%	.	.
CC(C)Cc1cc(C(=O)NCc2cccnc2)no1	25*	-2%	.	0%	13	15%
Cc1cccc(OCC(=O)Nc2cc(S(=O)(=O)N3CCCCC3)ccc2N2CCN(C)CC2)c1	-6	-1%	?	?	-14	?
COc1ccc(Cc2noc(CN3CCCC(OCc4ccccn4)C3)n2)cc1OC (configuration not stated)	0	11%	?	-18%	-8	13µM*
Cc1cc(Nc2ccc(C)c(C)c2)n2nc(C)nc2n1	-3	-23%	0.74µM*	8%	14	?
COc1ccc(OC)c(/C=C/C(=O)N2CCN(S(=O)(=O)c3ccc(C)cc3C)CC2)c1	.	24%[11.6 µM]	12µM*	?	.	13µM*
COCCn1c(=NC(=O)C2COc3ccccc3O2)sc2cc(S(N)(=O)=O)ccc21 (configuration not stated)	-1	11%	-12%	-15%	-16	?
O=C1c2cccc3cccc(c23)C(=O)N1CCN1CCN(CC(O)COc2ccc3ccccc3c2)CC1 (configuration not stated)	10	-12%[11.6 µM]	?	11µM*	-2	?
O=C(Nc1ccccc1)Nc1ccc(C(=O)N2CCCC2)cc1	19*	24%	266%	5%	45*	16%
COc1ccc(-n2nc(C(=O)NCC(=O)N3CCN(c4ccccn4)CC3)c3ccccc3c2=O)cc1OC	15*	-6%	-18%	-19%	26	3%
O=C(N/N=C/c1ccc2c(c1)OCO2)c1cccnc1	48*	6%	27%	11%	104*	18%
Cc1nc(SCc2ccccc2)c(C(F)(F)F)c(=O)[nH]1	0	3%	8%	-1%	6	5.2µM*
COc1ccc(-c2cn[nH]c2N)cc1	11	3%	36%	-4%	-3	.
SMILES	CHX counter	AMA1-RON2 inh	Pf growth 48h	HCV inhibitor	Shiga inhibitor	Pf growth 96h
Cc1cc(C)nc(SCC(=O)N/N=C/c2cc(C)n(-c3ccccc3C)c2C)n1	-2	19%	5.2µM*	17%	14	?
O=C1c2oc3ccc(F)cc3c(=O)c2C(c2ccc(F)cc2)N1CCCN1CCOCC1 (configuration not stated)	.	-1%	.	13%	.	.
COc1ccc(-n2c(NCCN(C)C)nc3sc4c(c3c2=O)CCCCC4)cc1	-1	-1%	.	?	-28	?
Cc1ccc(NC(=O)CNc2ccc(Cl)c(Cl)c2)cc1S(=O)(=O)N(C)C	-1	3%	-4%	6.3µM*	16	?
O=C(c1cccc(Cl)c1)N1CCN(c2ncnc3c2cnn3-c2ccccc2)CC1	-4	14%	?	-8%	-3	9%
COc1cc(OC)c(-c2nnc3n(CCc4ccccc4)c(=O)c4ccccc4n23)cc1OC	6	.	?	-10%	8	?
CCOC(=O)/C=C/C(=O)Nc1ccc(S(=O)(=O)Nc2cc(C)on2)cc1	-3	8%	10µM*	5%	3	26%
CCCCC(=O)Nc1ccc(N2CCN(C(=O)c3ccco3)CC2)cc1	-3	-27%	-2%	21%	7	?
COC(=O)c1[nH]c2ccccc2c1NC(=O)CN1CCC(C(N)=O)(N2CCCCC2)CC1	2	9%	13µM*	-3%	-14	.
NCCc1c[nH]c2ccc(O)cc12	42*	.	.	.	-13	.
N#CC1=C(N)NC(SCC(=O)c2ccccc2)=C(C#N)C12CCCC2	40*	4%[2.32 µM]	-63%	-9%	67*	?
CCn1ncc(N(C)N)c(Cl)c1=O	3	-1%	-1%	-2%	27	19%[5.75 µM]
CCOC(=O)C1CCN(C(=O)c2ccco2)CC1	-3	16%	-3%	10%	-19	9%[5.75 µM]
COc1ccccc1NS(=O)(=O)c1cccc(C(=O)NCC2(N3CCCCC3)CCCCC2)c1	.	-13%	.	-17%	.	.
Cc1ccc2nc(N3CCN(C)CC3)c(C#N)cc2c1	33*	-2%	-16%	-17%	53	-10%
O=c1c2sccc2nc(SCc2ccc([N+](=O)[O-])cc2)n1Cc1ccccn1	26*	-14%	5%	-22%	62*	-16%
Cc1cccc(NC(=O)CSc2nnc(NC(=O)CN3CCCCC3)s2)c1	1	.	10%	2%	13	-9%
CCCn1nnnc1SCC(=O)c1ccc2c(c1)OCCO2	36*	3%	75%	-23%	74*	32%
COc1cc(/C=N\NC(=O)c2ccc(Cl)cc2)ccc1Oc1ccc([N+](=O)[O-])cn1	7	-2%	-17%	?	33	-1%
